# Measurements: PubChem BioAssay AID1347428 (National Center for Advancing Translational Sciences (NCATS), 2020)
# Out of some 91,000 compounds screened, about 290 (0.32%) were called active. Entries that show only a call come without a potency. Another 7% or so got no clear call; they are omitted. Calls come from the whole dose curve; as a rule, active = well fitted inhibition curve with a large enough effect; inconclusive = small, poorly fitted or top-dose-only effect; inactive = no such curve, though single readings can be large or run the other way. The sample as a whole holds a higher share of actives than the screen did.
# Target: Single-stranded DNA cytosine deaminase (Homo sapiens) (UniProt Q9GZX7)
# Sequence (Q9GZX7 whole entry, looked up): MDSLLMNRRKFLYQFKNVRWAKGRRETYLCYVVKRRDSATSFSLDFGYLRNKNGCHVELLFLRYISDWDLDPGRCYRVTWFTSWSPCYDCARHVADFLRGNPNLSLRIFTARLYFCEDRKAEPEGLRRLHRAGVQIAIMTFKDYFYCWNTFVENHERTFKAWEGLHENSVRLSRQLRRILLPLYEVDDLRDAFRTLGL
# Experiment: Primary qHTS assay for inhibitors of Activation Induced Cytidine Deaminase (AID): AID signal; note: nearly all actives have a fitted effect of over 25% in size
# Settings: AID deamination FRET fluorescence, UDG-coupled, 4 h; series mostly up to 115 µM
# Excerpt: Assay Provider (PI) Patricia Gearhart Ph.D.
# National Institute on Aging
# National Institute of Health (NIH), Bethesda, MD
# Assay Provider (PI) Rahul Kohli Ph.D.
# Perelman School of Medicine
# University of Pennsylvania, Philadelphia, PA
# Activation-Induced Deaminase (AID) is a cytosine deaminase which converts cytosine into uracil within stretches of ssDNA. The presence of uracil in DNA initiates a cascade of mutagenic DNA repair to introduce point mutations and DNA double strand breaks. Specific targeting of AID to the immunoglobulin heavy chain loci (Igh) promotes mutagenesis in the antibody variable region for somatic hypermutation (SHM) or switch regions leading to class switch recombination (CSR). However, AID also plays a role in accumulating unnecessary mutations across the genome. Mis-targeting of AID results in the initiation of tumor development and leads to greater drug resistance among cancer cells when continually expressed. To identify an AID inhibitor, a small molecule library will be screened in collaboration with NCATS core facility at NIH. To confirm biological function, inhibitors will be examined in an in vitro murine B-cell activation assay and subsequent secondary validation screens. Top molecules will be further screened to identify inhibitory efficacy against a wild type primary splenocytes assay. Using these approaches, we hope to identify a small molecule with great efficacy and low toxicity for use as a molecular probe to further characterize AID's intricacies, or even as a therapeutic.
# A FRET based analysis of cytosine deamination, was developed to identify potential inhibitors of AID catalytic activity. This screen has two signal output, Read 1 evaluates the AID inhibition response. The second readout (Read 2) evaluates UDG response and is uses as a counterscreen to exclude false positive inhibitors. Inhibition in AID and inactivity in the UDG signal is the desired outcome for this assay.
# SEQUENCE No. (e.g., 1, 2, 3, etc.); […] (e.g., Cells, Incubation, Reagent, etc.); VALUE; DESCRIPTION
# 1a; Reagent; 3 uL; [4/3x] 1 uM AID/2.67 U/mL UDG
# 1b; Reagent; 3 uL; 2 U/mL UDG
# 1c; Reagent; 3 uL; 1 uM AID
# 2a; Compound; 46 nL; Follow-up plates (0.64 uM - 10 mM)
# 2b; Control; 46 nL; ATA ([…] - 10 mM)
# 3; Time; 10 min; incubation at room temperature
# 5; Time; 4 hr; incubation at room temperature
# 6; Reagent; 4 uL; [2x] 250 mM NaOH
# 7; Time; 15 sec; centrifuge at 1000 rpm
# 8; Time; 30 min; incubation at room temperature
# 9a; Detection; fluorescence (Read 1: AID); EnVision (PerkinElmer) plate reader, 540 excitation and 590 emission filters
# 9b; Detection; fluorescence (Read 2: UDG); EnVision (PerkinElmer) plate reader, 560 excitation and 665 emission filters
# NOTES (numbers refer to sequence above)
# 1a; Reagents were dispensed in a medium-binding black solid-bottom Greiner plates (789176F) using a BioRptr liquid dispenser. Dispense 3 uL of [4/3x] 1 uM AID (provided by Kohli lab) and [4/3x] 2 U/mL UDG (NEB M0280L) into columns 1, 2, 5 to 48.
# 1b; Dispense 3 uL of [4/3x] 2 U/mL UDG into column 3.
# 1c; Dispense 3 uL of [4/3x] 1 uM AID into column 4.
# 2a; Compound (7-points [uM] (0.64; 3.2; 16; 80; 400; 2,000; 10,000; 20,000) double pin-transferred (Dip Factor = 2) using the Kalypsys (Wako USA) pintool equipped with a 1536 pinhead for a final concentration range of 7.32 nM - 114 uM.
# 2b; 10 mM Aurintricarboxylic Acid (Sigma A1895) (ATA, 8-point, n = 2, 1:2.5 dilution in column 2) double pin-transferred (Dip Factor = 2) using the Kalypsys (Wako USA) pintool equipped with a 1536 pinhead for a [final] range of 186 nM - 114 uM.
# 3; Room temperature incubation.
# 4; Dispense 1 uL of substrate mixture from the Kohli lab [4x] […] DJC20 and [4x] 250 nM DJC23 into columns 1 to 48 .
# 5; Room temperature incubation.
# 6; Dispense 4 uL of substrate mixture [2x] 250 mM NaOH into columns 1 to 48.
# 7; Centrifugation step to remove bubbles.
# 8; Room temperature incubation
# 9a; Fluorescence signal (column label AID) was read using the EnVision plate reader. […]
# Potency is the fitted concentration of half-maximal effect.
row,SMILES,Potency
1,CCc1nc2ccccc2c(NC(=O)CN(CC)CC)c1C,inactive
2,Cc1c(F)cccc1NC(=O)C12CC3CC(CC(C3)C1)C2,inactive
3,CCCNC(=O)C1CCC(Cn2c(=O)c3sccc3n(Cc3ccccc3F)c2=O)CC1 (centres undefined),inactive
4,O=Cc1cccc(Br)c1O,inactive
5,O=C(NC(CCCc1ccccc1)c1ccccc1)c1ccc[n+]([O-])c1 (centres undefined),inactive
6,CC(=O)N1CCC(NC(=O)c2cc(C)nc3cc(F)ccc23)CC1,inactive
7,O=C(N/N=C/c1ccccc1OCCOc1ccc([N+](=O)[O-])cc1)Nc1ccccc1,inactive
8,O=C(NCCc1ccccc1)c1[nH]c2ccccc2c1Cl,inactive
9,O=C(O)C1CCN(C(=O)Cn2ccc3c(Br)cccc32)CC1,inactive
10,COc1cc(C(=O)Nc2ccc(C(=O)O)cc2)c2ccccc2n1,inactive
11,Cc1cc(C(=O)OCc2cccc(C#N)c2)c(C)o1,inactive
12,CCOC(=O)c1ccc(NC(=O)CCn2cnnn2)cc1,inactive
13,CN(Cc1cccc(C(F)(F)F)c1)C1CCN(C(=O)c2cncc(Br)c2)CC1,inactive
14,Cc1cc2nc(CSc3nc4ccc(NC(=O)CCC5CCCC5)cc4s3)cc(=O)n2o1,inactive
15,O=C(Nc1c(N2CCCC2)c2ccccc2oc1=O)c1ccc(Br)o1,inactive
16,N#Cc1ccc(COC(=O)CCC(=O)c2ccccc2)cc1,inactive
17,CCCCOc1ccc(C(=O)N2CC(=O)Nc3ccc(Br)cc3C2c2ccc(F)cc2)cc1 (centres undefined),35.5 µM (active)
18,O=C(c1cnn(-c2ccc(F)cc2)c1-n1cccc1)N1CCN(c2ccc(F)cc2)CC1,inactive
19,COc1ccccc1Nc1c2c(nc3ccc(NC(=O)/C=C/c4cc(OC)c(OC)c(OC)c4)cc13)CCCC2,44.7 µM (active)
20,Cc1ccc(NC(=O)Cn2c(=O)c3c(ncn3CC(C)C)n(CC(C)C)c2=O)cc1F,inactive
21,COc1ccc(OC)c(CNC(=O)c2scnc2C)c1,inactive
22,O=C(/C=C/c1cccs1)N1CC=C(c2ccccc2)CC1,inactive
23,Cc1ccc(NC(=O)CCc2nc3cc(Cl)ccc3n(CC(C)C)c2=O)cc1,inactive
24,CC(C)CCNC(=S)Nc1cccc(C(F)(F)F)c1,inactive
25,COc1ccccc1CN1CCC(CNC(=O)c2cnn(-c3ccccc3Cl)c2C2CCN(C(=O)OC(C)(C)C)CC2)CC1,44.7 µM (active)
26,Cc1nc2nc(SCC(=O)c3ccccc3)[nH]c2cc1Br,inactive
27,O=C(NC(c1ccccc1)c1ccccn1)c1cc[n+]([O-])cc1 (centres undefined),inactive
28,Cc1ccc(CNC(=O)c2scnc2C)cn1,inactive
29,COc1cc(/C=C2/NC(=O)NC2=O)cc(I)c1OCC(=O)O,inactive
